Data from PubChem BioAssay AID1942 (Johns Hopkins Ion Channel Center, 2009).
About 580 (24%) of roughly 2,400 compounds were called active. A selection follows. Unmarked numbers belong to inactive results.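 Rule for the calls: active = activity change at or above the mean plus 3 SD of buffer wells without dofetilide, per plate; inactive = the rest.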

Target: Potassium voltage-gated channel subfamily KQT member 2 (Rattus norvegicus) (UniProt O88943)
Experiment: rat KCNQ2 channel activation by compounds alone, confirmation, counter-screen for hERG block protector project, cell-based, CHO, FluxOR thallium flux (AID 1942);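 note: normalized value minus buffer-control mean plus three SD of buffer wells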
Conditions: CHO-KCNQ2 cells, FluxOR thallium flux fluorescence; at 10 µM; stronger effect = higher value

Chain of Potassium voltage-gated channel subfamily KQT member 2 (Rattus norvegicus) (O88943 whole entry, looked up): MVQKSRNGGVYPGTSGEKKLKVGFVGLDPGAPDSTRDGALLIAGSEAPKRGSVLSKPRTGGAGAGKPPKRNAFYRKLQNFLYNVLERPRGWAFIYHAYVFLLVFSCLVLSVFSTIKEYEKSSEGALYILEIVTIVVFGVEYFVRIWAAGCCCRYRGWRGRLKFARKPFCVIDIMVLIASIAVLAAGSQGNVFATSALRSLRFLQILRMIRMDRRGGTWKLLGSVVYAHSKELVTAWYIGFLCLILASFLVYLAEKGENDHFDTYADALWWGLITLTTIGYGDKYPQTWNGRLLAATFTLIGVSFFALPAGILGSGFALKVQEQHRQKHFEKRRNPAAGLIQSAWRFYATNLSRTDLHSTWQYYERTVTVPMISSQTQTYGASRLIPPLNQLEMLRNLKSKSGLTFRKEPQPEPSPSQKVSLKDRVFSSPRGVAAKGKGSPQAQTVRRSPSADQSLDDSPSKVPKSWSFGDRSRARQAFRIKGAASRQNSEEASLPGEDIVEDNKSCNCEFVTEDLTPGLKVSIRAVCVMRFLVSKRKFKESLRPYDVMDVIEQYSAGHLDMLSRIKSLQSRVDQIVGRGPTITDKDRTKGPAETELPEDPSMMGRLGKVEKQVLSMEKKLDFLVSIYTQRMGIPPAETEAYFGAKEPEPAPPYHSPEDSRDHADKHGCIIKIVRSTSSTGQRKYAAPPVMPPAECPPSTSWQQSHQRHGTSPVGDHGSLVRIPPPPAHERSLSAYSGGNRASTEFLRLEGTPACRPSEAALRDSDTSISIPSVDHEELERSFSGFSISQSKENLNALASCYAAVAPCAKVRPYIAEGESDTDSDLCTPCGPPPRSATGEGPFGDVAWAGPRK

| SMILES | activity change, less the hit threshold |
| --- | --- |
| CCOC(=O)/C(C)=N/NC(=O)c1cccc([N+](=O)[O-])c1 | 5.2% (active) |
| CC1Cc2cc(S(=O)(=O)NCc3ccccc3)ccc2N1C(=O)C1CCC1 (configuration not stated) | -20.4% |
| O=Cc1cc(-c2ccccc2)[nH]c1-c1ccccc1 | -15.3% |
| CCC(=O)Nc1ccc(C(=O)NNC(=O)c2cc([N+](=O)[O-])cc([N+](=O)[O-])c2)cc1 | -17.8% |
| C=CCn1c(SCC(=O)Nc2cccc(C)c2)nnc1-c1cnccn1 | -26.8% |
| CCn1c(O)c(N=NC(=S)NCC2CCCO2)c2ccccc21 (configuration not stated) | -9.1% |
| CCOc1ccc(NC(=S)NC(=O)c2ccco2)cc1 | 8% (active) |
| O=C(NC(=S)N1CCN(c2ccccc2)CC1)c1c(F)cccc1F | -2.6% |
| O=C(N/C(=C/c1ccc2c(c1)OCO2)C(=O)N1CCOCC1)c1cccs1 | -18.2% |
| Cc1cccc(NC(=O)COc2coc(CN3CCN(c4ccccc4)CC3)cc2=O)c1 | -22.1% |
| C=CCn1c(O)c(N=NC(=S)Nc2ccc(OC)cc2)c2ccccc21 | 25% (active) |
| Cc1nn(-c2cccc(C(F)(F)F)c2)c(Cl)c1/C=N/Nc1cccc(C(=O)O)c1 | 17.9% (active) |
| COCCNC(=O)C(c1ccncc1)N(C(=O)Cn1nnc2ccccc21)c1ccc(OC)cc1 (configuration not stated) | -20.7% |
| CCc1ccc(C(=O)CSc2nc3ccccc3c(=O)[nH]2)cc1 | -15.1% |
| COC(=O)c1c(NC(=O)c2ccco2)sc2c1C(C(=O)OC)CC2 (configuration not stated) | -18.3% |
| CCCCOC(=O)c1ccc(NC(=S)NC(=O)c2c(Br)c(C)nn2C)cc1 | 10.4% (active) |
| CC(=O)Nc1ccc(NC(=O)CSc2ncc(C(=O)Nc3ccc(Cl)cc3)c(=O)n2C)cc1 | -4.1% |
| Cc1cc(C(=O)NCCN2C(=O)S/C(=C\c3cccs3)C2=O)ccc1[N+](=O)[O-] | -16.8% |
| Cc1c(C(=O)NNC(=O)c2ccncc2)oc2ccc(Br)cc12 | -16.1% |
| O=C(Nc1cccnc1)c1ccc(COc2ccccc2Br)o1 | -13.5% |
| Cc1nn(CCC#N)c2nc(-c3ccccc3)cc(C(F)(F)F)c12 | -22.2% |

| SMILES | activity change, less the hit threshold |
| --- | --- |
| C=CCn1c(SCC(=O)NCC2CCCO2)nnc1-c1ccccc1 (configuration not stated) | -13% |
| Cc1ccc(/C=C2/C(=N)N3N=C(CC(=O)N4CCCC4)SC3=NC2=O)cc1 | -19.5% |
| Cc1ccc(O)c(C(=O)CC(=O)c2ccccc2Cl)c1 | -13.5% |
| O=C(CCNS(=O)(=O)c1ccc(Cl)cc1)OCC(=O)N1CCN(C(=O)c2ccco2)CC1 | -17.9% |
| O=[N+]([O-])c1cccc(NC(=S)Nc2nc(-c3ccccc3Cl)cs2)c1 | -7.3% |
| Cc1ccc(NC(=S)NC(=O)c2ccc(Br)o2)c(C)c1 | 8.1% (active) |
| CCc1ccc(/C=C/C(=O)C2C(=O)c3ccccc3C2=O)cc1 | 37.2% (active) |
| COC(=O)c1c(NC(=S)Nc2ccc(F)cc2[N+](=O)[O-])sc2c1CCCCC2 | 1.5% (active) |
| Cc1ccc([N+](=O)[O-])c2c1C(N1CC(C)OC(C)C1)C(C)(C)O2 (configuration not stated) | -14.4% |
| Cc1ccc(C(=O)NC(=S)N(C)C2CCCCC2)cc1Br | 2.9% (active) |
| O=C(CSc1ncnc2c1cnn2-c1ccc(Cl)cc1)NCc1ccc2c(c1)OCO2 | -11.1% |
| CSc1nc2c(c(=O)[nH]1)C(c1ccc(Br)cc1)CC(=O)N2 (configuration not stated) | -18.9% |
| Cc1noc(C)c1-c1nnc(-c2ccc(C(F)(F)F)cc2)o1 | -9.9% |
| COc1ccc(C(=O)NCC(=O)OCn2nnc3ccccc3c2=O)cc1OC | -17.7% |
| COc1ccccc1C(=O)Nc1ccnn1C1CCN(C(=O)c2ccoc2C)CC1 | -12.1% |
| O=c1c2ccccc2[nH]c(=S)n1CCC1=CCCCC1 | 18% (active) |
| CC1=NNC(=O)C1CC(=O)N/N=C/C=C/c1ccccc1 (configuration not stated) | -21.4% |
| CCCCn1nnc(NC(=O)Cc2ccc(Cl)cc2)n1 | -11.7% |
| O=C(NC(=S)NCc1ccccc1)c1ccc(Br)o1 | 70.4% (active) |
| CNC(=O)CSc1nnc(-c2ccco2)n1-c1ccccc1 | -16.7% |
| O=C1CSC(=S)N1/N=C/c1cc(Br)ccc1O | -6.3% |

| SMILES | activity change, less the hit threshold |
| --- | --- |
| CC(=O)c1c(C)nc(C)nc1NC(=O)C(C)C | -17.2% |
| CCOCCCNC(=O)C(NC(=O)Cc1cccs1)c1ccc(C)cc1 (configuration not stated) | -21.4% |
| C=CCN(c1cccc(C(F)(F)F)c1)S(=O)(=O)c1cccc(C(=O)OCC(=O)Nc2ccccc2)c1 | -0.5% |
| COc1ccc(NC(=O)c2ccccc2SC)cc1OC | -19.4% |
| CC(C)C(NC(=O)c1ccccc1)C(=O)N/N=C\c1ccco1 (configuration not stated) | -20.2% |
| CCOC(=O)CN1C(=O)SC(Nc2ccc(C)cc2)C1=O (configuration not stated) | -7% |
| Cc1cc(O)c(/C=N/OCc2ccc(Cl)cc2Cl)c(=O)o1 | -19.1% |
| CCOC(=O)c1c(/N=C/C2=C(O)CCCC2=O)sc2c1CCCC2 | -20.8% |
| Cc1ccc(OCC(=O)NC(=S)Nc2ccc(Br)cn2)cc1C | -11.2% |
| O=S(=O)(Nc1nc(-c2sccc2Cl)cs1)c1cc(Cl)ccc1Cl | 105% (active) |
| CCOC(=O)N1CCN(C(=O)CSc2nnc(-c3ccccc3OC)o2)CC1 | -10.3% |
| COc1ccccc1CC(=O)Nc1ccc(OC)c(OC)c1 | -12.4% |
| O=C(CC1NCCNC1=O)Nc1ccc([N+](=O)[O-])cc1 (configuration not stated) | -27.7% |
| COc1ccccc1Nc1nnc(SCC(=O)Nc2nc(-c3ccc(F)cc3)cs2)s1 | -22.3% |
| ON/C=N/C(=S)Nc1ncc(C(F)(F)F)cc1Cl | 26.3% (active) |
| Nc1nonc1-n1nnc(C(=O)N/N=C/c2ccccn2)c1-c1ccccc1 | -18.1% |
| O=C1c2ccccc2C(=O)N1Cc1cc(-c2ccccc2Cl)no1 | -14.4% |
| CCOc1ccc(N=Nc2cc(C(C)C)ccc2O)cc1 | -9.1% |
| O=C1c2ccccc2NC(c2ccc(Br)s2)N1O (configuration not stated) | 70.9% (active) |
| Cc1ccc(C2=NN(C(=O)CCCC(=O)O)C(c3ccc4c(c3)OCO4)C2)cc1 (configuration not stated) | -16.6% |
